KCNQ2 inh = KCNQ2 (rat) channel inhibition; O88943; B-score at 10 µM; 310,000 tested, 1.1% active; CHO-K1 KCNQ2, FluxOR thallium flux, 20 min; hits give low values;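 active = fluorescence ratio B-score at most minus 3 library SDs, with starting brightness B-score within 2 library SDs, cut at about -5.5 in these data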
KCNQ2 pot = enhances the rat KCNQ2 potassium channel; O88943; CHO-K1 KCNQ2, FluxOR thallium flux fluorescence; hits give high values; B-score at 10 µM; 310,000 tested, 0.54% active; AID 2239;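 active = fluorescence ratio B-score at least 3 SD of library B-scores, with initial fluorescence B-score within 3 of them, cut at about 5.3 in these data; same plate scores as AID 2156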;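 note: B-score of peak minus minimum over baseline fluorescence ratio after K+ and Tl+ stimulus; positive B-score means potentiation of KCNQ2 with more thallium influx and brighter signal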
Kir21 confirm = confirmation of mouse Kir2.1 potassium channel inhibitors | Tl flux remaining, % of negative control (hits give low values), % at 10 µM | 2,300 tested, 41% active | AID 2032 | shares compounds with KCNQ2 pot | Kir2.1-expressing cells, FluxOR thallium flux fluorescence; hits give low values;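 active = Primary-screen hit whose thallium flux fell at least 3 control SD below untreated wells in both duplicates, with normal baseline fluorescence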
Target sequence (P35561 whole entry, looked up): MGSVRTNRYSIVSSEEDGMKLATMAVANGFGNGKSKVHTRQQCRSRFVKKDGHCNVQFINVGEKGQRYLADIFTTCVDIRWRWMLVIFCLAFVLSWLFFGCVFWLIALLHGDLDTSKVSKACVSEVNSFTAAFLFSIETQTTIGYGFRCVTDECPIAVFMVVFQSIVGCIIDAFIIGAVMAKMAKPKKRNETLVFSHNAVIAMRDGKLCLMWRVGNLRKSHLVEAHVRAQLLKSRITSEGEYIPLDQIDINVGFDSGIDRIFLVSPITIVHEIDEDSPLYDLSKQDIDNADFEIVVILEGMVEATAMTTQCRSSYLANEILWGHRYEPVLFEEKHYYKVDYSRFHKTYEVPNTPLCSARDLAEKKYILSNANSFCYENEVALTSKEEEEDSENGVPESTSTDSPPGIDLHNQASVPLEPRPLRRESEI
HEK293 ctr = counter-screen for Kir2.1 inhibitors: effect in parental HEK293 cells | 2,300 tested, 19% active | shares compounds with KCNQ2 pot | FluxOR signal as % of negative control (100 = no effect), % at 10 µM | FluxOR thallium flux fluorescence; 0% = unstimulated blank wells;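 active = dye signal at least 3 control SD above or below untreated wells in both duplicates, raw fluorescence within 3, either direction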;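 note: percent is based on the flux ratio of peak minus minimum fluorescence over baseline F0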
CHO-K1 Tl ctr = parental CHO-K1 activity in KCNQ2 potentiator counter-screen; shares compounds with KCNQ2 pot; parental CHO-K1 cells, FluxOR thallium flux fluorescence; zero = vehicle mean+3SD, 100% = vehicle-minus-blank window; activity increase over 3SD of controls, % at 10 µM; 1,200 tested, 43% active; AID 2282;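 active = signal rise of at least 3 SD above the untreated control mean, in both duplicate wells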;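 note: counter screen of KCNQ2 potentiator hits so any rise reflects channel-independent effects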
KCNQ1 sel pot = selectivity of KCNQ2 potentiators: effect on human KCNQ1; shares compounds with KCNQ2 pot; AID 2283; CHO KCNQ1 stable, FluxOR thallium flux fluorescence; beyond 3SD, as % of vehicle-control signal; 1,200 tested, 28% active; activation over 3SD threshold, % at 10 µM;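 active = fluorescence ratio rise of at least 3 SD of vehicle wells above their mean, in both replicate wells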
KCNQ2 pot confirm = confirmation of rat KCNQ2 potassium channel potentiators | 1,200 tested, 68% active | potentiation, less the hit threshold, % at 10 µM | shares compounds with KCNQ2 pot | CHO-KCNQ2 cells, FluxOR thallium flux fluorescence;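 active = fluorescence ratio rising 3 SD or more over the vehicle control mean in both replicates, plus primary screen hit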;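 note: peak minus minimum thallium fluorescence divided by baseline after K/Tl stimulus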
Kir21 spec = mouse Kir2.1 off-target activity of KCNQ2 potentiators; 1,200 tested, 2% active; shares compounds with KCNQ2 pot; HEK293 Kir2.1, FluxOR thallium flux fluorescence; activity over 3SD threshold, % at 10 µM;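 active = fluorescence ratio rise of at least 3 SD above the vehicle-control mean, seen in both replicates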
KCNQ2 W236L pot = KCNQ2 potentiators acting on retigabine-insensitive rat KCNQ2 W236L mutant; shares compounds with KCNQ2 pot; CHO KCNQ2-W236L, automated patch clamp current; current increase over 3SD of negative controls (%), hits give high values, % at 25 µM; 940 tested, 10% active; AID 2558;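 active = current increase at least 3 SD of the untreated controls above them in both duplicate recordings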
Each line names hits and unclear results; the compound was inactive in the other large screens (follow-up assays come after a bar, where shown). Only some compounds are listed: those with a hit (about 1.6% of all), similar ones and a draw of the others.

CCCCCCCC/C=C\CCCCCCCC(=O)O	KCNQ2 pot 6.8 | Kir21 confirm inactive | HEK293 ctr inactive | CHO-K1 Tl ctr inactive | KCNQ1 sel pot 33 | KCNQ2 pot confirm inactive | Kir21 spec inactive
CC(C)=CCCC(C)NC(=O)NC1CCCCC1 (configuration not stated)	KCNQ2 pot 6.7 | Kir21 confirm inactive | HEK293 ctr 76.0% | CHO-K1 Tl ctr 19.7 | KCNQ1 sel pot 48.4 | KCNQ2 pot confirm 11.5 | Kir21 spec inactive | KCNQ2 W236L pot inactive
COc1ccc(N2C3=C(CC4=C2CCCC4=O)C(=O)CCC3)cc1	none (no result: KCNQ2 pot)
CCN(c1ccccc1)S(=O)(=O)c1cc([N+](=O)[O-])ccc1N	none | Kir21 confirm 56% | HEK293 ctr inactive
COc1cccc(CNC(=O)CCCn2c(=S)[nH]c3cc4c(cc3c2=O)OCO4)c1	none (no result: KCNQ2 pot)
COCc1nnc(NC(=O)c2cccc(NC(=O)c3ccccc3)c2)s1	none (no result: KCNQ2 pot)
CC(C)n1cc(CNC(=O)C2CCC(=O)N(Cc3ccccc3F)C2)cn1 (configuration not stated)	none
Cc1ccc(C(C)C)cc1S(=O)(=O)NCc1ccccn1	none (no result: KCNQ2 pot) | Kir21 confirm 67% | HEK293 ctr inactive
CCc1cc2c(CN3CCN(Cc4ccccc4)CC3)cc(=O)oc2cc1O	none | Kir21 confirm 74.0% | HEK293 ctr inactive
Cc1ccc(C)c(NC(=O)CN(C)C(=O)c2cc3c(s2)CCCCC3)c1	none
COc1ccc(/C=N/Nc2cc(C)nc3ccccc23)cc1	none (no result: KCNQ2 pot) | Kir21 confirm 35% | HEK293 ctr inactive
CCNCCC(CCC(C)C)c1ccc2c(c1)OCO2 (configuration not stated)	none
Cc1ccc(NC(=O)CN(C)C(=O)c2ccccc2OCc2c(C)noc2C)cc1	none (no result: KCNQ2 pot)
O=C1CCC(C(=O)N2CCCO2)CN1Cc1cccc(C(F)(F)F)c1 (configuration not stated)	none (no result: KCNQ2 pot)
CC(C)N(Cc1ccccc1)S(=O)(=O)c1ccc(Cl)nc1	none (no result: KCNQ2 pot) | Kir21 confirm 65% | HEK293 ctr inactive
Cc1nn(Cc2ccccc2)c(Cl)c1C(=O)OCc1nnc(-c2ccccc2)o1	none
Cc1ccc(CNc2ncc(-c3ccc4c(c3)OCO4)n2C)cc1	KCNQ2 inh -6 | Kir21 confirm 22% | HEK293 ctr inactive
Cc1sc2ncn(CCn3cnc4sc(C)c(C)c4c3=O)c(=O)c2c1C	none (no result: KCNQ2 pot)
O=C(Nc1ccc2[nH]ccc2c1)c1ccccc1	none
COc1ccc(CN(C)CC2CCCN(CCc3ccccc3C)C2)cc1O (configuration not stated)	none | Kir21 confirm 40.0% | HEK293 ctr inactive
N#CC(c1ccc(F)cc1)c1ccc(C(=O)c2ccc(F)cc2)cc1 (configuration not stated)	none (no result: KCNQ2 pot)
Cc1ccc(C)c(C(=O)CSc2nnc(C)s2)c1	none
Cc1cc(C)n(-c2ccccc2C#N)n1	none
COc1ccccc1CNCC(O)(c1ccc(F)cc1)c1ccc(F)cc1	none (no result: KCNQ2 pot) | Kir21 confirm 53.0% | HEK293 ctr inactive
COc1ccc(CNCC(O)(c2ccccc2)c2ccc(F)cc2)cc1 (configuration not stated)	none (no result: KCNQ2 pot) | Kir21 confirm 42% | HEK293 ctr inactive
O=C(CN1CCCCC1)NNc1nc(-c2ccccc2)c2cc(Br)ccc2n1	KCNQ2 pot 10.9 | Kir21 confirm inactive | HEK293 ctr inactive | CHO-K1 Tl ctr 75.1 | KCNQ1 sel pot inactive | KCNQ2 pot confirm 71.2 | Kir21 spec inactive | KCNQ2 W236L pot inactive
Cc1ccc(S(=O)(=O)c2ccc(C)cc2)cc1	none
COCCC(=O)N1CCC(Oc2ccc(C(=O)NCCC3=CCCCC3)cc2)CC1	none (no result: KCNQ2 pot)
Cc1ccc(NC(=O)Cn2cnc([N+](=O)[O-])c2)cc1C	none (no result: KCNQ2 pot)
Cc1c(-n2c(-c3ccccc3)nc3ccccc3c2=O)c(=O)n(-c2ccccc2)n1C	none
CCCc1ccc2oc(C(=O)N3CCNC(=O)C3CC(=O)OC)c(C)c2c1 (configuration not stated)	none
O=C(Nc1cccc(-c2cn3c(n2)SCC3)c1)c1ccc(Br)o1	none (no result: KCNQ2 pot)
COc1ccccc1CNCc1cccc(Oc2ccccc2)c1	none | Kir21 confirm inactive | HEK293 ctr inactive
Cc1cccc2c(C(=O)O)cc(-c3cccnc3)nc12	none
CCCCN1CCc2c1nc1ccc(Br)cc1c2N	none | Kir21 confirm 24% | HEK293 ctr inactive
CN(C)c1ccc(NC(=O)CCCc2ccccc2)cc1	KCNQ2 pot 5.46 | Kir21 confirm inactive | HEK293 ctr inactive | CHO-K1 Tl ctr 12.7 | KCNQ1 sel pot inactive | KCNQ2 pot confirm inactive | Kir21 spec inactive | KCNQ2 W236L pot inactive
CC(C)(C)NC(=O)C12CC3CC(CC(Cl)(C3)C1)C2	none
Cc1ccc(NC(=O)c2ccc(NCCN)c([N+](=O)[O-])c2)cc1	none (no result: KCNQ2 pot)
O=C(NC(=S)Nc1cccc(Cl)c1N1CCCCC1)c1cccs1	none
COC(=O)NNC(=O)c1ccc(C(C)(C)C)cc1	none (no result: KCNQ2 pot)
Cc1cc(C)c(OCCCNCc2ccccc2)c(Br)c1	none (no result: KCNQ2 pot) | Kir21 confirm 11.5% | HEK293 ctr inactive
Cc1cc(NC(=O)COC(=O)CCNS(=O)(=O)c2ccccc2)n(-c2ccccc2)n1	none (no result: KCNQ2 pot)
